Experimental data as given in ChEMBL document CHEMBL4296182, “CO-ADD screening of NIH NCI Diversity Set V”.
For part of these data: Measured potencies and affinities stand elsewhere.

Tests used:
Staphylococcus aureus = assay: Antibacterial activity against Staphylococcus aureus MRSA ATCC 43300 (CO-ADD:GP_020); MIC in CAMBH media using NBS plates, by Resazurin F(560/590); type: functional; settings: Concentration 20 uM, ASSAY_TEST Inhibition of Bacterial Growth, detection method Resazurin, Fluorescence (ex560/em590), MEDIA CAMHB, plate type 384well, CORNING #3640, time 18 hr
Acinetobacter baumannii = assay: Antibacterial activity against Acinetobacter baumannii ATCC 19606 (CO-ADD:GN_034); MIC in CAMBH media using NBS plates, by Resazurin F(560/590); type: functional; settings: Concentration 20 uM, ASSAY_TEST Inhibition of Bacterial Growth, detection method Resazurin, Fluorescence (ex560/em590), MEDIA CAMHB, plate type 384well, CORNING #3640, time 18 hr
Escherichia coli = assay: Antibacterial activity against Escherichia coli ATCC 25922 (CO-ADD:GN_001); MIC in CAMBH media using NBS plates, by Resazurin F(560/590); type: functional; settings: Concentration 20 uM, ASSAY_TEST Inhibition of Bacterial Growth, detection method Resazurin, Fluorescence (ex560/em590), MEDIA CAMHB, plate type 384well, CORNING #3640, time 18 hr
Klebsiella pneumoniae = settings: Concentration 20 uM; ASSAY_TEST Inhibition of Bacterial Growth; detection method Absorption (OD600); MEDIA CAMHB; plate type 384well; NBS; CORNING #3640; time 18 hr
Candida albicans = settings: 20 µM
Cryptococcus neoformans = settings: Concentration 20 uM; ASSAY_TEST Inhibition of Fungal Growth; detection method Resazurin; Absorption (OD600-OD570); plate type 384well; NBS; CORNING #3640

Structure (SMILES) | Inhibition (Staphylococcus aureus) | Inhibition (Acinetobacter baumannii) | Inhibition (Escherichia coli) | Inhibition (Klebsiella pneumoniae) | Inhibition (Candida albicans) | Inhibition (Cryptococcus neoformans)
CCCCNCC1CCCO1 (stereo not given) | 9.4% | -3.42% | 8.45% | 9.23% | -0.1% | -3.66%
Brc1csc2ncccc12 | 8.68% | 14.4% | -1.37% | 10.17% | 7.21% | -5.07%
CCN(CC)CCNC(=O)c1ccc(NCN2C(=O)NC(c3ccccc3)(c3ccccc3)C2=O)cc1 | 12.78% | -11.12% | 11.42% | 8.03% | 1.74% | -3.88%
C=C1CC2(OC1=O)c1ccccc1CCc1ccccc12 | -2.53% | -14.2% | 2.27% | 9.76% | 10.3% | -9.88%
c1ccc2c(c1)Oc1cccc3cccc-2c13 | 13.84% | -15.64% | 12.26% | 8.47% | 7.02% | -13.12%
CCOC(=O)Nc1ccc2nc(Sc3ccc(Cl)cc3)sc2c1 | 12.84% | 1.81% | -1.5% | 17.17% | 10.2% | -3.93%
COc1cc(-c2ccc(NC(=O)NC3CC3)c(OC)c2)ccc1NC(=O)NC1CC1 | 15.12% | -9.96% | 13.19% | 5.08% | 3.52% | -5.24%
COc1ccc2c(c1)C(=O)C1NC(=O)NC(=O)C1(Br)N2 (stereo not given) | 19.24% | -10.78% | 15.57% | 4.36% | -1.05% | -13.08%
CC1=CC(C)(C(Cl)(Cl)Cl)C(C)=C/C1=N/O (stereo not given) | 1.65% | -20.29% | 8.83% | 12.76% | 4.85% | -11.97%
Nc1ccc2c(c1Cl)C(=O)c1ccc(N)c(Cl)c1C2=O | 3.14% | -5.21% | 14.11% | 8.12% | -1.01% | 17.48%
CCC12CCCN3CCc4c(n(c5ccccc45)C(O)(C(=O)OC)C1)C32 (stereo not given) | 7.39% | 9.61% | 2.09% | 11.45% | 0.39% | 5.96%
S=C(Sc1ccc(Cl)cc1)Sc1ccc(Cl)cc1 | -6.64% | 10.03% | 10.65% | 7.47% | 2.15% | -8.72%
COc1ccccc1/C=C(\C#N)C(=O)O | 12.51% | 1.75% | 5.31% | 6.46% | 6.96% | -7.1%
COc1cc(NC(=O)CCl)ccc(=O)c1 | -5.48% | 6.09% | 9.48% | 4.54% | 1.92% | -8.46%
O=C(Nc1ccc(Br)cc1)Nc1ccccc1Cl | 14.34% | -1.5% | 10.13% | 5.62% | 1.52% | -9.14%
ON=C(NCc1ccccc1)c1ccccc1 | -15.15% | 6.48% | -18.65% | 2.92% | -0.43% | 19.05%
COc1ccc(C(=O)Oc2cccnc2O)cc1 | -4.34% | 16.28% | -5.51% | 12.02% | 4.27% | -4.22%
O=C(Nc1cccc(Cl)c1)Nc1nccs1 | 1.33% | -6.03% | 8.66% | 7.36% | 3.47% | -22.98%
COc1ccc2c(C)cc(C)nc2n1 | 4.34% | -9.69% | 1.95% | -0.51% | 3.88% | -1.59%
c1ccc(-c2nnc3nc(N4CCCCC4)nc(N4CCCCC4)n23)cc1 | -3.53% | -1.96% | 14.28% | 1.6% | 1.09% | -15.11%
CCC(CC)NCCOC(=O)c1ccc([N+](=O)[O-])cc1 | -1.24% | -9.59% | 5.41% | 5.67% | 0.5% | -8.44%
NC(=O)c1cc2c3ccccc3ccn2c1-c1ccccc1 | 8.37% | -5.02% | 3.37% | 9.25% | 6.45% | -9.75%
Cc1nc2c(O)cccc2cc1CO | 12.47% | -18.52% | 6.1% | 7.86% | -0.94% | -5.84%
Cc1cc2c3ccccc3ncn2n1 | 14.33% | -9.67% | 5.54% | 9.54% | 5.02% | -5.91%
C(=C\CSc1ccccn1)/CSc1ccccn1 | 10.81% | -13.92% | 9.4% | 8.71% | 2.49% | -12.06%
